Source: the supplement of paper PMC11732987, “Enantioselective OTUD7B fragment discovery through chemoproteomics screening and high-throughput optimisation” (Communications Chemistry, 2025)

Columns and labels:
Assay in all cases: log2 ratio of Biotin-Ahx-Ub-VS probe labelling (fragment/DMSO); higher = less target engagement (more negative = stronger competition), active = hit call of the paper (q ≤ 0.05, log2 ratio ≤ -1)
Settings in all cases: compound concentration: 200 uM; treatment time: 3 h
USP42 = target: T1, USP42 (UniProt Q9H9J4)
T1 sequence (whole entry): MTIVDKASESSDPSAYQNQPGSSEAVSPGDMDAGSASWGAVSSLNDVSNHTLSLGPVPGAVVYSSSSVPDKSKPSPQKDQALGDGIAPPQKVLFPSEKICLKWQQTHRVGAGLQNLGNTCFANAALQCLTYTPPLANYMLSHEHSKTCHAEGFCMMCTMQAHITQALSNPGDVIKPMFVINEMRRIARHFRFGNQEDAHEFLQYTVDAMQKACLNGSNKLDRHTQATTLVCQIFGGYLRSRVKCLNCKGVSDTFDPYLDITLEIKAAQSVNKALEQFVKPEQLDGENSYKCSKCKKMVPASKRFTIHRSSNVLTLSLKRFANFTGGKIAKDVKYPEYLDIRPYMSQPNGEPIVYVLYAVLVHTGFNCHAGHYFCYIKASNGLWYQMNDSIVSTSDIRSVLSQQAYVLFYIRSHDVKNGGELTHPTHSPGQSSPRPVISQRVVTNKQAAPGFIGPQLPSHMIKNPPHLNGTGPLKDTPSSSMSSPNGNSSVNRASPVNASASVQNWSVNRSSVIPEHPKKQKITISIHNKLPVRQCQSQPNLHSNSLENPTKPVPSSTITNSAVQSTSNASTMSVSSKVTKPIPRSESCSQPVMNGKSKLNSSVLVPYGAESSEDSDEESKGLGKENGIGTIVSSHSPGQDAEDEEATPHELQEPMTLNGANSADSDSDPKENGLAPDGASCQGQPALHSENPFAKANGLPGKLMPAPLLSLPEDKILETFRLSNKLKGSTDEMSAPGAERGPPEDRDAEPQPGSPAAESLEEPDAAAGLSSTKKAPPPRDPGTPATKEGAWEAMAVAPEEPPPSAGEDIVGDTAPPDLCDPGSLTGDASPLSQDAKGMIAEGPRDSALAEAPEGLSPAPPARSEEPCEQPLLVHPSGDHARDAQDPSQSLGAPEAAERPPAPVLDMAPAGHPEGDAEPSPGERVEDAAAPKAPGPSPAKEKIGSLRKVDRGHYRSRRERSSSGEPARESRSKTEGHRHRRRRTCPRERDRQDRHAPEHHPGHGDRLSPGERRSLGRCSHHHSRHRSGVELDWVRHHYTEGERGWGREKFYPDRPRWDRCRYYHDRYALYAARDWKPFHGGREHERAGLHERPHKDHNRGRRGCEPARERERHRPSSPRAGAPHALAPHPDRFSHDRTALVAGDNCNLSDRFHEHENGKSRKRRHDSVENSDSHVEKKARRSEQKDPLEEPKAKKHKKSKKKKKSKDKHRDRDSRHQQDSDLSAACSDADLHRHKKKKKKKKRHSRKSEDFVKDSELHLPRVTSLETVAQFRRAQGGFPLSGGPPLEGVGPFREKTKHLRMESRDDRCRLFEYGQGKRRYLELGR
Outline: (§1)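 Labelled DUBs from HEK293T lysate were NeutrAvidin-enriched, digested with LysC and trypsin, and run by diaPASEF LC-MS/MS. Before that, each 495 µg sample in Tris/CHAPS/IGEPAL buffer with protease inhibitors was treated in triplicate with fragment at 200 µM or vehicle for 3 h, then with Biotin-Ahx-Ub-VS at 0.5 µM final for 1 h. Values are average log2 ratios of fragment over vehicle by unpaired t-test, based on global-median-normalised Spectronaut label-free quantities from proteins with ≥2 unique peptides.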

USP46 = USP46 (UniProt P62068)
Chain of USP46 (P62068 whole entry): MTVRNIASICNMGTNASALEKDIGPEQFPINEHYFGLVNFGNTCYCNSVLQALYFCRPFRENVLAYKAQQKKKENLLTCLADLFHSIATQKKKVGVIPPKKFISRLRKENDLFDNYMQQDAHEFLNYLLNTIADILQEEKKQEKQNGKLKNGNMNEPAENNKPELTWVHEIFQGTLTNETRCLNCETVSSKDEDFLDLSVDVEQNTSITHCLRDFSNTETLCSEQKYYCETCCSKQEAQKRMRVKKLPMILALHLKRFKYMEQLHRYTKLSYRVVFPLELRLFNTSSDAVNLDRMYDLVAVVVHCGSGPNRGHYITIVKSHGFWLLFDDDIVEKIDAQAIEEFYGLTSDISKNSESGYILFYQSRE
Outline: as §1

USP47 = target: T2, USP47 (UniProt Q96K76)
T2 sequence (whole entry): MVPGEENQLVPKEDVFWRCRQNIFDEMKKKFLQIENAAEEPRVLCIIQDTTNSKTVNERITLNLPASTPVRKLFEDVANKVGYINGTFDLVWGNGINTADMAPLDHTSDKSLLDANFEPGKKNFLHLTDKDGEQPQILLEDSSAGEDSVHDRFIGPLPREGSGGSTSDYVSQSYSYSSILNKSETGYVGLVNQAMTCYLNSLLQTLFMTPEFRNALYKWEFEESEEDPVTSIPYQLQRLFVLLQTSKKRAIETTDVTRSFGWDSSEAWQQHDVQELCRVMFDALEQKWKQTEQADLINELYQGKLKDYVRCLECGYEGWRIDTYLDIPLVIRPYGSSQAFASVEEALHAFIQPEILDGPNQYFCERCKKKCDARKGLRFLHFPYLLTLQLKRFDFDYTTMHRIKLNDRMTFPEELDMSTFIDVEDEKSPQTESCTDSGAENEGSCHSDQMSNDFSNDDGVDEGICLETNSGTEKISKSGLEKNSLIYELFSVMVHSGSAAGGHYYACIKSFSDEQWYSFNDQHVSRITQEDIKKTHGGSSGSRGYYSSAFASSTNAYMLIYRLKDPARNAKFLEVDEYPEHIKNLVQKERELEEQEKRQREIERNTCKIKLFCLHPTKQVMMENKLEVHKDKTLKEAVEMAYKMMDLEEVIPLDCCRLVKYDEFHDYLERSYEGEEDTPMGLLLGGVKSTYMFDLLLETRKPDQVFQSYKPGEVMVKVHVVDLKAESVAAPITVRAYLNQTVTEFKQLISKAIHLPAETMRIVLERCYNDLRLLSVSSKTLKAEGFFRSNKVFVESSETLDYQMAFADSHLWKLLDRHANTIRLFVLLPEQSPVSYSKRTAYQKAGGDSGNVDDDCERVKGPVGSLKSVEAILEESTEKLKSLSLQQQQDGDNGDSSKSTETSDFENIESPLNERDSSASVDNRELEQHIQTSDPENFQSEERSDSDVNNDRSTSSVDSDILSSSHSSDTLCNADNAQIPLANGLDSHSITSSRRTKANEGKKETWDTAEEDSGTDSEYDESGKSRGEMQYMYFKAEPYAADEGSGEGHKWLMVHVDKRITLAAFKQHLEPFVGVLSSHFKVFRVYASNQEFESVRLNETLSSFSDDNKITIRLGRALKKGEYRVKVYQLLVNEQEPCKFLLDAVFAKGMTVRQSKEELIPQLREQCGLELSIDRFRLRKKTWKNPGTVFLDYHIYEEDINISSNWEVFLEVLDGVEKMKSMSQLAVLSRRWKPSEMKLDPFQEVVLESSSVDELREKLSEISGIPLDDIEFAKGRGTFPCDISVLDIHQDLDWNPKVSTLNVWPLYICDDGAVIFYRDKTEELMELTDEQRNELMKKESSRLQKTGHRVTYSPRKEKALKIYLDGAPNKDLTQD
Outline: as §1

USP48 = target: T3, USP48 (UniProt Q86UV5)
T3 sequence (whole entry): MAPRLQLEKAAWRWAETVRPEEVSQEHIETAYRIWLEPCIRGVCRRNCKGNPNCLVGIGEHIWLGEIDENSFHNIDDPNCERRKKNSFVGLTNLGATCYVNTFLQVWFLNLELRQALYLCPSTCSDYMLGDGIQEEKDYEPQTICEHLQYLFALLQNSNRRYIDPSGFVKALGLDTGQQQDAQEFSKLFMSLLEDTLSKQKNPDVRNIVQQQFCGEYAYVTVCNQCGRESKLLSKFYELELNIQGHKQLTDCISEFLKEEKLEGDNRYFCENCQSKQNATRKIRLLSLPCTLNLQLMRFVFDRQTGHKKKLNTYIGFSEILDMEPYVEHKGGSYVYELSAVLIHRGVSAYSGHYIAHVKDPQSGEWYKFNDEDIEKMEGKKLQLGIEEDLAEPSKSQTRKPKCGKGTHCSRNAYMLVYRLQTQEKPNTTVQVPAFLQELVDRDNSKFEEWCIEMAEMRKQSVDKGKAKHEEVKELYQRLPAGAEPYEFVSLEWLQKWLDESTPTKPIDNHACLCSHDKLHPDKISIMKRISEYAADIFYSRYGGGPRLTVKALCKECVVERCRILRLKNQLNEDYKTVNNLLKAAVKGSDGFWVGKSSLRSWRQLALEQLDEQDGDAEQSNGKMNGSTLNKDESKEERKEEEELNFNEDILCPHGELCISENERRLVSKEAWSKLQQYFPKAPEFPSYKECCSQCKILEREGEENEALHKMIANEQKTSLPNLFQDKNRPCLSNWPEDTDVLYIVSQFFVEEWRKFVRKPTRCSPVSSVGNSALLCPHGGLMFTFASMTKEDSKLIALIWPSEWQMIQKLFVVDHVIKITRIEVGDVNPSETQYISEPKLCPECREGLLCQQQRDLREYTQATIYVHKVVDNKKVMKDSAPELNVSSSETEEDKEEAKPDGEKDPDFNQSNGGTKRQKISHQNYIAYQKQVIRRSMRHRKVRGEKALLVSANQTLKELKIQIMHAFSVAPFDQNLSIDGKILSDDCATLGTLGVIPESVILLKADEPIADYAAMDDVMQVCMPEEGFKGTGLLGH
Outline: as §1

USP5 = target: T4, USP5 (UniProt P45974)
T4 sequence (whole entry): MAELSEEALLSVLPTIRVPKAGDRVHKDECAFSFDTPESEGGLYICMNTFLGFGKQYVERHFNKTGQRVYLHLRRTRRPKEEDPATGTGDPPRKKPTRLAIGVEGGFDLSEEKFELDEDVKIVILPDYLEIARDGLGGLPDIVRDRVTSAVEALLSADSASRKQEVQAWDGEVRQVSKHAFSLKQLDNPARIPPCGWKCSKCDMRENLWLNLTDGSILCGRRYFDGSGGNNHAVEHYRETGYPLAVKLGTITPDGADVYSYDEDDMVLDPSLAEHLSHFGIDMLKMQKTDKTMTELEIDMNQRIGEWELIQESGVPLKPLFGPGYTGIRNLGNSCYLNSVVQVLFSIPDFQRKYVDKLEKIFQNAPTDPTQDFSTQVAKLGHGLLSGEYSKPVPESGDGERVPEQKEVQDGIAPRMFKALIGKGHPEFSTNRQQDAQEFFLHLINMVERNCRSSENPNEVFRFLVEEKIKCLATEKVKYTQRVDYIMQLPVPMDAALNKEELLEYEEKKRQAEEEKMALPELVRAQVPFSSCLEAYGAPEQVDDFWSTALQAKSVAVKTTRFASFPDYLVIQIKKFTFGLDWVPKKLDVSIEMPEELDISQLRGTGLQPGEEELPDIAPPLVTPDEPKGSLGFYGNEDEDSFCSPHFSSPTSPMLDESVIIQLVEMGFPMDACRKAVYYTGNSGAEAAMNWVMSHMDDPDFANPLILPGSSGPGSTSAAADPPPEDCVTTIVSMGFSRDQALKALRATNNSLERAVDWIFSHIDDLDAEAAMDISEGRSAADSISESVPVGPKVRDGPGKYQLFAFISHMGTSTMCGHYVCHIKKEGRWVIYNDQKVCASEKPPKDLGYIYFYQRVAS
Outline: as §1

USP54 = USP54 (UniProt Q70EL1)
Outline: as §1

USP7 = USP7 (UniProt Q93009)
Chain of USP7 (Q93009 whole entry, looked up): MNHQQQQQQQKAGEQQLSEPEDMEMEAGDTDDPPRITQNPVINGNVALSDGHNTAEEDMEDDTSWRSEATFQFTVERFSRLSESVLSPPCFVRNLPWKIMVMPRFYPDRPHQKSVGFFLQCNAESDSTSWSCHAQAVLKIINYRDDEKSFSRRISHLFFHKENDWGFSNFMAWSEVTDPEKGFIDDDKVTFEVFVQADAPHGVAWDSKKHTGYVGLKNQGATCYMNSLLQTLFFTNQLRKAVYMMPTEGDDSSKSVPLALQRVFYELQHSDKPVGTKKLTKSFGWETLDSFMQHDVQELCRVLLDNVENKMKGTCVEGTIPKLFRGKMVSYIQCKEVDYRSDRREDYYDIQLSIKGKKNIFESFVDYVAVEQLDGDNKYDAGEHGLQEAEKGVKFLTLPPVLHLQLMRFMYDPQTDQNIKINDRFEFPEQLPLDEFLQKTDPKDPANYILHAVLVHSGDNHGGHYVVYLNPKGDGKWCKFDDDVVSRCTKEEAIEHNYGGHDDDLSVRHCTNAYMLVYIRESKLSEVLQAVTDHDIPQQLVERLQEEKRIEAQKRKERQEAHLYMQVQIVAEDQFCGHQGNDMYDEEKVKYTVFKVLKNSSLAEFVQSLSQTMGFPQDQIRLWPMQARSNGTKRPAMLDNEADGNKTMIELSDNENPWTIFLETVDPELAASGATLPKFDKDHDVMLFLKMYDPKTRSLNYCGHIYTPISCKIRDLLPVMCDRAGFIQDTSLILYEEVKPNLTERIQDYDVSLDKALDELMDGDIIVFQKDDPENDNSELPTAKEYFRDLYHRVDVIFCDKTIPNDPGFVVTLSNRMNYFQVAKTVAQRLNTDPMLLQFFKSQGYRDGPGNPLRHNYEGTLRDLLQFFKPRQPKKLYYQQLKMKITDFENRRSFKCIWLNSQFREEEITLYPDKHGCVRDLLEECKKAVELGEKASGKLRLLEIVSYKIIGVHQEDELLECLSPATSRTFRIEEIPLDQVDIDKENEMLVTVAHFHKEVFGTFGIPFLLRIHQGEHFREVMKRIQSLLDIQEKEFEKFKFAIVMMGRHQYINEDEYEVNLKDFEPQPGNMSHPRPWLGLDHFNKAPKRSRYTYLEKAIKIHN
Outline: as §1

USP8 = target: T5, USP8 (UniProt P40818)
T5 sequence (whole entry): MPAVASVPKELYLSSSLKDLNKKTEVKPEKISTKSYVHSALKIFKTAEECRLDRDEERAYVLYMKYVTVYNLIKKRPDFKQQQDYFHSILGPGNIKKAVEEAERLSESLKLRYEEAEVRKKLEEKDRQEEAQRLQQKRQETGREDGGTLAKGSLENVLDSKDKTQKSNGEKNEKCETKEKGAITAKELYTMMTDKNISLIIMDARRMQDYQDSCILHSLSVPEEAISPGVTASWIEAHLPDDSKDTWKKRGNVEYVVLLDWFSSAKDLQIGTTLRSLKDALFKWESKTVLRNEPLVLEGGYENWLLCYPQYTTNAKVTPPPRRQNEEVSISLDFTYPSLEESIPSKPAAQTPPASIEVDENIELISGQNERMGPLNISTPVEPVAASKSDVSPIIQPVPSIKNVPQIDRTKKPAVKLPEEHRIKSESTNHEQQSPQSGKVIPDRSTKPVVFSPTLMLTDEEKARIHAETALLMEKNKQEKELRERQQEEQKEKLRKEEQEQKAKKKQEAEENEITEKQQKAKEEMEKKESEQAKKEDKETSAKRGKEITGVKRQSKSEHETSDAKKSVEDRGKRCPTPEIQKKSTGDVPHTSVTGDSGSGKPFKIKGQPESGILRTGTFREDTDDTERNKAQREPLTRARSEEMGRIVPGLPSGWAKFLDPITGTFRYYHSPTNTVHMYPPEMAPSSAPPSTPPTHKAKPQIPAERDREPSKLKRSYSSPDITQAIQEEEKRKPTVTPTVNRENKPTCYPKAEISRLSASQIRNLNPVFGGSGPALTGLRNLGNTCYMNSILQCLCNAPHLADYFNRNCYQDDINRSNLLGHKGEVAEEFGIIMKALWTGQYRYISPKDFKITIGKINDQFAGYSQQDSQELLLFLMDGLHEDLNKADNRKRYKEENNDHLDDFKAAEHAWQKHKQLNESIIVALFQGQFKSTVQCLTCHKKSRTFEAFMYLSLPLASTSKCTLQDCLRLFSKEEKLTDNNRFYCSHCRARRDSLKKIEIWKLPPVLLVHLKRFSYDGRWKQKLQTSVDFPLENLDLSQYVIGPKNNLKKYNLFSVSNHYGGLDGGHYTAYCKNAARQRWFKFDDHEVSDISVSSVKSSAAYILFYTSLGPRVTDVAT
Outline: as §1

USP9X = USP9X (UniProt Q93008)
Chain of USP9X (Q93008 whole entry): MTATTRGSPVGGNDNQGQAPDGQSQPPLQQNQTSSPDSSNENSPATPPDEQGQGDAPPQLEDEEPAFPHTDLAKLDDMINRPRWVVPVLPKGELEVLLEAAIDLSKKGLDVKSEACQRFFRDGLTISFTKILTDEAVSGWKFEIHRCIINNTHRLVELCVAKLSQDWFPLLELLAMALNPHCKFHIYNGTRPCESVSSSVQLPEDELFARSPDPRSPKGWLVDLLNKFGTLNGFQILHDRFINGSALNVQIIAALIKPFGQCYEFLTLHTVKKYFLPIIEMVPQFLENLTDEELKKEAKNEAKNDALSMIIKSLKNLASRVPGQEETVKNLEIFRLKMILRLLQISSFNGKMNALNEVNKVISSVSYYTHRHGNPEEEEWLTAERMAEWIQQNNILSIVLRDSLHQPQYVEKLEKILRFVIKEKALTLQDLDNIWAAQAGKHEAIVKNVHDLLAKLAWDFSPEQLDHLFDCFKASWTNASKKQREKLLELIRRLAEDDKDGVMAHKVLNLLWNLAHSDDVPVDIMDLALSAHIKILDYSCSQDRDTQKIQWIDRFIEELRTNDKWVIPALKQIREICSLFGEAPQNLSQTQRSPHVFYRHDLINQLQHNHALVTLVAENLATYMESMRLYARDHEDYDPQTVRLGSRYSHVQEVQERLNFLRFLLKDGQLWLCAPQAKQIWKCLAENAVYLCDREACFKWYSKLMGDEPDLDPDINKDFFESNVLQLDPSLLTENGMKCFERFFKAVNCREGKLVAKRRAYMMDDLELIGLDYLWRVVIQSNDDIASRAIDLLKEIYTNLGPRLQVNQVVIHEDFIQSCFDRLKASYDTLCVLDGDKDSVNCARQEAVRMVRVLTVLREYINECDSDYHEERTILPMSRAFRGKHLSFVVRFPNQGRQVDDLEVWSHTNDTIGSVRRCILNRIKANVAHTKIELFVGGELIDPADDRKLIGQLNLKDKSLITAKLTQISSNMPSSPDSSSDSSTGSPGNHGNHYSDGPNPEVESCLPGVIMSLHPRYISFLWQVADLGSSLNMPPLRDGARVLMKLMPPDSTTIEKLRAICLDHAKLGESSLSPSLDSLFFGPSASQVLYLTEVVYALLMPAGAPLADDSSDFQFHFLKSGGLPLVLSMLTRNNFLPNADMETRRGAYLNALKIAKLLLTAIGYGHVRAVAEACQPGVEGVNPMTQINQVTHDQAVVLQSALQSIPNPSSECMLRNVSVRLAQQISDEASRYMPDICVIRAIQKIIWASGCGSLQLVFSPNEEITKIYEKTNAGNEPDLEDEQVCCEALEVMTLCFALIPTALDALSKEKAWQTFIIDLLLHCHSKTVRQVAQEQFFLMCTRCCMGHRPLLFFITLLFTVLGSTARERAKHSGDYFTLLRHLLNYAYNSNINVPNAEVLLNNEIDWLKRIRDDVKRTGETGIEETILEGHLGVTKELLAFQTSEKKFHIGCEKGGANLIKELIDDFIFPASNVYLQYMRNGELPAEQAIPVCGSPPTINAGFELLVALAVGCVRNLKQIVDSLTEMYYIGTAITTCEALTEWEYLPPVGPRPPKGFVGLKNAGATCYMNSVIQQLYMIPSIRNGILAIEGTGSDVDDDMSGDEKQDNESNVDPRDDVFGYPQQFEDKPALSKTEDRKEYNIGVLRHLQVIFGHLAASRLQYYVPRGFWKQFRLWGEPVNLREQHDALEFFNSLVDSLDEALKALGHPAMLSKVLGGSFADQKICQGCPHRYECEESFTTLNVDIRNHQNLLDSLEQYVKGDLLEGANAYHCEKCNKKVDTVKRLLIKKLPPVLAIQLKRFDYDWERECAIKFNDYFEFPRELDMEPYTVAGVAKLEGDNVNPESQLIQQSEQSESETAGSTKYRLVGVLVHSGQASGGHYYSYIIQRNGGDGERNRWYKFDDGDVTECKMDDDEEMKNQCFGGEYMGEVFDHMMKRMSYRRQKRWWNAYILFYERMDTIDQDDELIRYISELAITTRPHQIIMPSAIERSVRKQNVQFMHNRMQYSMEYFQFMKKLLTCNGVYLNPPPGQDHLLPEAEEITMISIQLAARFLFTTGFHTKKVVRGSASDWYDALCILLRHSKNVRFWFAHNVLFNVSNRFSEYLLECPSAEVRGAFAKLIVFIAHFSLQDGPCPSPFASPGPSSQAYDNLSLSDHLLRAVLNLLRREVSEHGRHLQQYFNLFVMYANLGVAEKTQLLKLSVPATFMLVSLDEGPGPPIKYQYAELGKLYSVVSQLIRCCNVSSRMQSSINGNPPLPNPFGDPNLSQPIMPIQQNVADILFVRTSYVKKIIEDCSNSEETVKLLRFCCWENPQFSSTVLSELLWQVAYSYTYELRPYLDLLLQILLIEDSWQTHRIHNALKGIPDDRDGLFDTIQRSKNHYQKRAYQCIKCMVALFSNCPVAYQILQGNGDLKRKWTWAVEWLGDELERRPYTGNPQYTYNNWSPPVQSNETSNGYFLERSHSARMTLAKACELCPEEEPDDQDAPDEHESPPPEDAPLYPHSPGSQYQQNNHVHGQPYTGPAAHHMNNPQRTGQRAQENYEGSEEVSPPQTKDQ
Outline: as §1

UniProt O00487 = target: UniProt O00487
Chain of UniProt O00487 (O00487 whole entry): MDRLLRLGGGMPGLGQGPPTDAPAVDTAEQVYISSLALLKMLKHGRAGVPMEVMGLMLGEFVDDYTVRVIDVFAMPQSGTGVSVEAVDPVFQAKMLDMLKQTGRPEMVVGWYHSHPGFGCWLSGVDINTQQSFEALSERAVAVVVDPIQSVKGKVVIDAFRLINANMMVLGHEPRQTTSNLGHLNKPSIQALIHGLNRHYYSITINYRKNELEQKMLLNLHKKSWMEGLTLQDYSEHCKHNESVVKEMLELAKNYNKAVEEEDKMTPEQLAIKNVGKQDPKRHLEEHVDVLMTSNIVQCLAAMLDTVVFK
Outline: as §1

Measured: log2 ratio of Biotin-Ahx-Ub-VS probe labelling

CC(=O)Nc1ccc(NC(=O)CCl)cc1
inactive: USP42 0.329 | USP46 -0.0429 | USP47 -0.31 | USP48 -0.256 | USP5 -0.0185 | USP54 0.408 | USP7 -0.267 | USP8 -0.236 | USP9X -0.118 | UniProt O00487 -0.167

Cc1ccc(C)c(NC(=O)CCl)c1
inactive: USP42 0.248 | USP46 -0.456 | USP47 -0.823 | USP48 -0.558 | USP5 -0.353 | USP54 -0.00643 | USP7 -0.537 | USP8 -0.263 | USP9X -0.374 | UniProt O00487 -0.102

Cc1cccc(N2CCC(NC(=O)CCl)C2=O)c1 (stereo not given)
inactive: USP42 -0.395 | USP46 0.013 | USP47 -0.0227 | USP48 -0.138 | USP5 -0.179 | USP54 0.699 | USP7 -0.204 | USP8 -0.325 | USP9X -0.421 | UniProt O00487 0.133
